Drawing on PubChem BioAssay (NCI), this text covers growth for nine compounds.

Among the test systems are SR leukemia; RPMI-8226 leukemia; OVCAR-8 ovarian; OVCAR-5 ovarian; OVCAR-4 ovarian; IGROV1 ovarian; OVCAR-3 ovarian; HS 578T breast; NCI/ADR-RES ovarian; BT-549 breast; MDA-MB-435 melanoma; SW-620 colon; MCF7 breast; HCT-116 colon; HCC-2998 colon; KM12 colon; SK-OV-3 ovarian; T-47D breast.
What all share (assay): NCI-60 one-dose screen, 48 h (100 = growth as untreated, 0 = no growth, -100 = all killed)
Conditions in all cases: 10 µM unless noted

SMILES strings stand for the structures. This is part of a sample that, as a whole, favours compounds with a hit. Of some 83,000 tested, about 20% had one in any assay.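 Cell lines were cultured in 96-well plates, exposed to a single compound concentration, and assessed for percent growth 48 hours later.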 A number with no mark means an inactive call. Active and inactive are the calls of the source. Rule for the calls: active = growth percent below 10; inactive = the rest.

With `CC1(C)NCCC[C@]2(C)[C@H]3CC=C4[C@@H]5C[C@](C)(COC(=O)c6ccccc6C(=O)O)CC[C@]5(C)CC[C@@]4(C)[C@]3(C)CC[C@@H]12`, the growth with SR leukemia is 25.2%; in the assay on RPMI-8226 leukemia, 19.2%; in the assay with OVCAR-8 ovarian, 83.7%; with OVCAR-5 ovarian, 88.8%; in the assay with OVCAR-4 ovarian it was 51.3%; in the assay with IGROV1 ovarian it was 59.2%. Besides, the growth with OVCAR-3 ovarian is 60%; in the assay with HS 578T breast it was 63%; in the assay with NCI/ADR-RES ovarian it was 78.2%; with BT-549 breast, 72.4%; in the assay with MDA-MB-435 melanoma it was 62.4%; in the assay with SW-620 colon, 67.2%. Besides, the growth in the assay on MCF7 breast is 41.1%; in the assay with HCT-116 colon, 16.5%; with HCC-2998 colon, 73.4%; with KM12 colon, 55.2%.
On to `C=CCNC(=S)NNc1ccc([N+](=O)[O-])cn1`, for which the growth in the assay with SR leukemia is 98.3%; in the assay with RPMI-8226 leukemia, 101%; with OVCAR-8 ovarian, 111%; with OVCAR-5 ovarian, 95.6%; in the assay on OVCAR-4 ovarian, -92.2% (active); in the assay on SK-OV-3 ovarian, 104%. The growth in the assay with OVCAR-3 ovarian is 98.7%; in the assay on HS 578T breast, 105%; in the assay with NCI/ADR-RES ovarian, 95.9%; with T-47D breast it was 113%; with BT-549 breast, 100%; in the assay on MDA-MB-435 melanoma, 95.7%. The growth in the assay with SW-620 colon was 92%; in the assay on MCF7 breast, 88.4%; with HCT-116 colon, 97.6%; in the assay on HCC-2998 colon it was 96.3%; with KM12 colon, 99.4%.
For the compound `CC1=NN(c2cccc(Cl)c2)C(=O)/C1=C\c1cn(-c2nc(N3CCOCC3)nc(N3CCOCC3)n2)c2ccccc12`, the growth in the assay on SR leukemia is 100%; in the assay with RPMI-8226 leukemia it was 98.3%; with OVCAR-8 ovarian it was 107%; in the assay with OVCAR-5 ovarian it was 103%; in the assay with OVCAR-4 ovarian, 105%; in the assay on SK-OV-3 ovarian, 109%. Moreover, the growth in the assay on OVCAR-3 ovarian is 106%; in the assay on HS 578T breast it was 104%; in the assay with NCI/ADR-RES ovarian it was 103%; in the assay with T-47D breast, 99.8%; with BT-549 breast, 103%; in the assay on MDA-MB-435 melanoma, 100%. The growth in the assay on SW-620 colon is 110%; with MCF7 breast, 98.9%; with HCT-116 colon it was 94.9%; in the assay on HCC-2998 colon it was 104%; in the assay with KM12 colon, 107%.
With `C=C(C)[C@@H]1CC[C@]2(COC(=O)c3ccccc3C(=O)O)CC[C@]3(C)[C@H](CC[C@@H]4[C@@]5(C)CCCNC(C)(C)[C@@H]5CC[C@]43C)[C@@H]12`, the growth in the assay on SR leukemia is 6.59% (active); in the assay on RPMI-8226 leukemia, 23.3%; with OVCAR-8 ovarian, 70.5%; with OVCAR-5 ovarian, 90%; in the assay on OVCAR-4 ovarian, 57.3%; in the assay on IGROV1 ovarian, 54.5%. For the same compound, the growth in the assay on OVCAR-3 ovarian is 68%; in the assay with HS 578T breast, 78.5%; in the assay with NCI/ADR-RES ovarian, 89.7%; in the assay on BT-549 breast it was 72.6%; in the assay on MDA-MB-435 melanoma, 60.9%; with SW-620 colon, 70.5%. Besides, the growth in the assay with MCF7 breast is 26.3%; in the assay with HCT-116 colon it was 32.2%; in the assay on HCC-2998 colon, 72.1%; in the assay on KM12 colon, 51.9%.
On to `CCS(=O)(=O)OCCO[C@H]1Cc2cc3ccc(=O)oc3cc2OC1(C)C`, for which the growth with SR leukemia is 111%; in the assay with RPMI-8226 leukemia, 113%; in the assay with OVCAR-8 ovarian, 101%; in the assay on OVCAR-5 ovarian, 107%; in the assay with OVCAR-4 ovarian it was 106%; with IGROV1 ovarian it was 109%. For the same compound, the growth in the assay with OVCAR-3 ovarian is 108%; in the assay with HS 578T breast, 98%; in the assay with NCI/ADR-RES ovarian, 107%; with BT-549 breast, 100%; in the assay with MDA-MB-435 melanoma, 107%; in the assay on SW-620 colon, 97%. Besides, the growth in the assay on MCF7 breast was 95.1%; in the assay on HCT-116 colon it was 106%; in the assay on HCC-2998 colon, 109%; in the assay with KM12 colon it was 104%.
Take `CCCCCCCCC/C(=N\NC(=O)c1ccncc1)c1ccc(O)c(O)c1O`: the growth with SR leukemia is 6.56% (active); in the assay with RPMI-8226 leukemia, 27.1%; with OVCAR-8 ovarian it was 13.8%; with OVCAR-5 ovarian, 48.6%; with SK-OV-3 ovarian, 24.3%; in the assay on IGROV1 ovarian it was 24.9%. In addition, the growth in the assay with OVCAR-3 ovarian is 25.6%; with NCI/ADR-RES ovarian it was 7.59% (active); with T-47D breast, 33.7%; in the assay with BT-549 breast it was 38.8%; in the assay on MDA-MB-435 melanoma, 53%; in the assay on SW-620 colon, 43.1%. Moreover, the growth was 21.4% in the assay on MCF7 breast, 26.7% in the assay with HCT-116 colon, 33.3% in the assay with HCC-2998 colon and 22.4% with KM12 colon.
`C/C(CCC(=O)O)=N/Nc1ccc([N+](=O)[O-])cc1`: the growth in the assay on SR leukemia is 40.6%; with RPMI-8226 leukemia, 51.9%; in the assay on OVCAR-8 ovarian, 70.4%; with OVCAR-5 ovarian, 68.1%; in the assay with OVCAR-4 ovarian, 66.3%; in the assay on IGROV1 ovarian it was 103%. In addition, the growth in the assay on OVCAR-3 ovarian was 89.9%; with HS 578T breast it was 92.9%; in the assay on NCI/ADR-RES ovarian, 49.6%; in the assay on MDA-MB-435 melanoma, 38.6%; with SW-620 colon, 72.6%; in the assay with MCF7 breast it was 65.2%. For the same compound, the growth with HCT-116 colon was 56.8%; in the assay with HCC-2998 colon, 59.9%; in the assay with KM12 colon, 27.1%.
Turning to `N#CCCCCCCCCCCC#N`, the growth with SR leukemia was 118%; in the assay on RPMI-8226 leukemia it was 94.9%; in the assay with OVCAR-8 ovarian it was 100%; with OVCAR-5 ovarian, 99.6%; in the assay with SK-OV-3 ovarian, 109%; in the assay on IGROV1 ovarian, 124%. The growth was 125% with OVCAR-3 ovarian; 98.3% in the assay with NCI/ADR-RES ovarian; 96.2% with T-47D breast; 102% in the assay with BT-549 breast; 91.9% in the assay on MDA-MB-435 melanoma; 104% in the assay on MCF7 breast. Also, the growth in the assay with HCT-116 colon was 105%; in the assay with HCC-2998 colon it was 95%; in the assay with KM12 colon, 111%.
As to `CCN(CC)c1ccc2nc3ccc(N=Nc4ccc(O)cc4)cc3[n+](-c3ccccc3)c2c1`, the growth was 49% in the assay on SR leukemia; 30.6% with RPMI-8226 leukemia; 56.8% in the assay on OVCAR-8 ovarian; 113% with OVCAR-5 ovarian; 89.7% in the assay with SK-OV-3 ovarian; 8.59% (active) with IGROV1 ovarian. In addition, the growth in the assay with OVCAR-3 ovarian was -15.4% (active); in the assay on NCI/ADR-RES ovarian, 101%; in the assay with T-47D breast, 32.7%; with MDA-MB-435 melanoma it was 48.6%; in the assay with MCF7 breast it was -13.8% (active); in the assay on HCT-116 colon it was 8.46% (active). The growth in the assay on HCC-2998 colon was 62.8%; in the assay with KM12 colon it was 34.8%.
